According to PubChem BioAssay (EPA / NIEHS):
Inconclusive results are not listed. Calls of active or inactive are those of the source. How the source made its calls, unless noted: active means hit-call score of the fitted dose curve at least 0.9, where 1 is the maximum; inconclusive means response in the unintended direction; inactive means score below 0.9.

Biological target: Estrogen receptor (Homo sapiens) (UniProt P03372)
Experiment: ATG_ERa_TRANS: Attagene TRANS-FACTORIAL HepG2 Assay for human Estrogen Receptor alpha (ERa) (AID 2282970)
Details: HepG2 Attagene TRANS ERa GAL4 reporter, mRNA
Outline: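 After 24 h of compound treatment, RNA from HepG2 cells bearing transfected GAL4-UAS reporter constructs is converted to cDNA, amplified and fluorescently labelled. Capillary electrophoresis resolves the ERa-linked reporter; DMSO serves as negative control.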

Sequence of Estrogen receptor (Homo sapiens) (P03372 whole entry, looked up): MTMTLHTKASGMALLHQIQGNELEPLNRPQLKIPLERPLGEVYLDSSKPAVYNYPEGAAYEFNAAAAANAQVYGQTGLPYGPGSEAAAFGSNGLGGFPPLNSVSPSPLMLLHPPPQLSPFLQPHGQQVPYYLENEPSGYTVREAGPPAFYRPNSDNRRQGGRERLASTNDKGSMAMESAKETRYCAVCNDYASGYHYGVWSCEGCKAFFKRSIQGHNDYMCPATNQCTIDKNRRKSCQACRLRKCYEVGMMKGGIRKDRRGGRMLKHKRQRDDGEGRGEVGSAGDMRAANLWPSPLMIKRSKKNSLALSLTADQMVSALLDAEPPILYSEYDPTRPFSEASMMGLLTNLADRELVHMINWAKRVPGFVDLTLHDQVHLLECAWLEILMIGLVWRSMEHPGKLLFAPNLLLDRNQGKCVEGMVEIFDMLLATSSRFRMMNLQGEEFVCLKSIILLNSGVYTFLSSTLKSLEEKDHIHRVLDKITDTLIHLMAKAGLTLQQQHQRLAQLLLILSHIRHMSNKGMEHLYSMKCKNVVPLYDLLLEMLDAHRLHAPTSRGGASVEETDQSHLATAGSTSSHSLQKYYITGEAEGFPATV

outcome, inactive:
CC(C)CCO
C=CCCCCCCCCC(=O)O
O=C(O)c1cccc(Oc2ccccc2)c1
CCC(C)(C)C(=O)O[C@H]1C[C@@H](C)C=C2C=C[C@H](C)[C@H](CC[C@@H]3C[C@@H](O)CC(=O)O3)[C@H]21
O=P(OC(CCl)CCl)(OC(CCl)CCl)OC(CCl)CCl
COc1ccc(-n2nc(C(F)F)cc2-c2ccc(S(C)=O)cc2)cc1 (stereo not given)
CC(C)=CCCC(C)=CC=O
Cn1c(=O)cc(Oc2ccc(F)cc2F)c2cnc(NCC(C)(C)O)nc21
CCCCCCCCO
CC[C@H](C)C(=O)O[C@H]1C[C@@H](C)C=C2C=C[C@H](C)[C@H](CC[C@@H]3C[C@@H](O)CC(=O)O3)[C@H]21
O=c1[nH]c2ccc(S(=O)CCN3CCC(Cc4ccc(F)cc4)CC3)cc2o1 (stereo not given)
CCn1nc(Cc2ccccc2)cc1C1CCN(C[C@H]2C[C@H](N(C)[C@@H](C(=O)O)C(C)C)C[C@@H]2c2cccc(F)c2)CC1

AC50, active:
COC(=O)c1ccccc1O 25.1 µM
COc1ccc2sc(C(=O)Nc3nnn[nH]3)c(OC(C)C)c2c1 59.3 µM

Biological target: Steroid hormone receptor ERR1 (Homo sapiens) (UniProt P11474)
Experiment: ATG_ERRa_TRANS: Attagene TRANS-FACTORIAL HepG2 Assay for human Estrogen-Related Receptor alpha (ERRa) (AID 2282971)
Details: HepG2 Attagene TRANS reporter, ERRa transactivation
Outline: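 Transfected HepG2, 24 h dosing, ERRa-Gal4 chimera driving GAL4-UAS reporter. Readout: reporter mRNA via RT-PCR plus capillary electrophoresis (fluorescence). Positive direction vs DMSO control.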

Sequence of Steroid hormone receptor ERR1 (Homo sapiens) (P11474 whole entry, looked up): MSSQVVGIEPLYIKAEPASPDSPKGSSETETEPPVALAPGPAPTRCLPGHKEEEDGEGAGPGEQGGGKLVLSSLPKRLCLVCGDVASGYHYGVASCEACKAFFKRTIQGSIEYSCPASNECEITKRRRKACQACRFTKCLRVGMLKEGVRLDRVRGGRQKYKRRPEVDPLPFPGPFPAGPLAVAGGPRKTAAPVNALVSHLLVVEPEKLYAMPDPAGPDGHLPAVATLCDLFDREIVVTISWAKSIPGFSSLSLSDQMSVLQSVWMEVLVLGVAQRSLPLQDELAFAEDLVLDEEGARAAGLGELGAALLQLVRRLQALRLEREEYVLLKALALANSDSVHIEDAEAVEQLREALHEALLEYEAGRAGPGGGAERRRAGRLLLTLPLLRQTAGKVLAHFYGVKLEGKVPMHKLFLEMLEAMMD

outcome, inactive:
CN(C)c1ccc(Cc2ccc(N(C)C)cc2)cc1
CCOC(=O)c1ccc(C2CCC(NC[C@H](O)COc3ccc(O)c(NS(C)(=O)=O)c3)CC2)cc1 (stereo not given in full)
CCCN(C1CCN(C(=O)C2CCNCC2)CC1)[C@@H]1CCc2ccc(OC)cc2C1
O=C(CCCCCCCCc1cccnc1)N1CCC(C=C(c2ccccc2)c2ccccc2)CC1

Biological target: X-box-binding protein 1 (Homo sapiens) (UniProt P17861)
Experiment: ATG_Xbp1_CIS: Attagene CIS-FACTORIAL HepG2 Assay for human X-box Binding Protein 1 (XBP1) (AID 2282972; active means hit-call score of the fitted dose curve at least 0.9, where 1 is the maximum; inactive means score below 0.9)
Details: HepG2 XBP1 cis-element reporter, Attagene multiplex; actives raise or lower the signal
Outline: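 HepG2 cells transiently transfected with cis-regulated multiple reporter transcription units; endogenous transcription factor activity measured 24 hours after chemical dosing. Reporter mRNA quantified by RT-PCR, 6-FAM primer extension, HpaI digestion and capillary electrophoresis; bidirectional fitting versus DMSO.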

Sequence of X-box-binding protein 1 (Homo sapiens) (P17861 whole entry, looked up): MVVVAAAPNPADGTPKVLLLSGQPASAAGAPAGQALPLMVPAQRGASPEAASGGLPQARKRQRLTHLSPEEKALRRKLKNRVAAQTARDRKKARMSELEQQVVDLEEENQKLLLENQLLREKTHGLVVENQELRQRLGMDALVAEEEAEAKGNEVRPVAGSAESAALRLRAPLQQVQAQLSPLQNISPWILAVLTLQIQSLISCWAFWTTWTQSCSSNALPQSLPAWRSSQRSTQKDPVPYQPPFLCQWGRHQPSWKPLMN

outcome, inactive:
CC(C)=CCC/C(C)=C/CO
CC(C)CCO
C=CCCCCCCCCC(=O)O
O=C1OC(=O)C2C3C=CC(C3)C12 (stereo not given)
Nc1cccc(N)c1
O=C(O)c1cccc(Oc2ccccc2)c1
CC[C@H]1OC(=O)[C@H](C)[C@@H](O[C@H]2C[C@@](C)(OC)[C@@H](O)[C@H](C)O2)[C@H](C)[C@@H](O[C@@H]2O[C@H](C)C[C@H](N(C)C)[C@H]2O)[C@](C)(O)C[C@@H](C)C(=O)[C@H](C)[C@@H](O)[C@]1(C)O
CC1(C)C(=O)N(Br)C(=O)N1Br
COc1ccc(/C=C/S(=O)(=O)NC(=O)c2ccc(C)cc2Cl)cc1
COC(=O)CC(=O)OC
CCC(C)(C)C(=O)O[C@H]1C[C@@H](C)C=C2C=C[C@H](C)[C@H](CC[C@@H]3C[C@@H](O)CC(=O)O3)[C@H]21
CN(C)c1ccc(Cc2ccc(N(C)C)cc2)cc1
COC(=O)c1ccccc1O
COc1ccc(-n2nc(C(F)F)cc2-c2ccc(S(C)=O)cc2)cc1 (stereo not given)
CC(C)=CCCC(C)=CC=O
Cn1c(=O)cc(Oc2ccc(F)cc2F)c2cnc(NCC(C)(C)O)nc21
CCCCCCCCO
CC[C@H](C)C(=O)O[C@H]1C[C@@H](C)C=C2C=C[C@H](C)[C@H](CC[C@@H]3C[C@@H](O)CC(=O)O3)[C@H]21
CCCCCCCCCCCCCCCO
CCOCCO
CCn1nc(Cc2ccccc2)cc1C1CCN(C[C@H]2C[C@H](N(C)[C@@H](C(=O)O)C(C)C)C[C@@H]2c2cccc(F)c2)CC1

AC50, active:
CCOC(=O)c1ccc(C2CCC(NC[C@H](O)COc3ccc(O)c(NS(C)(=O)=O)c3)CC2)cc1 (stereo not given in full) 54.4 µM
COCCOc1cc2cc(C(=O)NC3CCN(C(C)C)CC3)n(CC(=O)Nc3ccc(Cl)cn3)c2cn1 100 µM
O=P(OC(CCl)CCl)(OC(CCl)CCl)OC(CCl)CCl 100 µM
CCCCCCc1ccc(O)cc1O 55.3 µM
CCCN(C1CCN(C(=O)C2CCNCC2)CC1)[C@@H]1CCc2ccc(OC)cc2C1 153 µM
O=C(CCCCCCCCc1cccnc1)N1CCC(C=C(c2ccccc2)c2ccccc2)CC1 3.5 µM
O=c1[nH]c2ccc(S(=O)CCN3CCC(Cc4ccc(F)cc4)CC3)cc2o1 (stereo not given) 71.1 µM
COc1ccc2sc(C(=O)Nc3nnn[nH]3)c(OC(C)C)c2c1 156 µM

Tested on: not listed separately
Experiment: ATG_M_19_TRANS: Attagene TRANS-FACTORIAL HepG2 Assay for M19 Transcription Factor (Internal Marker) (AID 2282974)
Details: HepG2 Attagene TRANS-FACTORIAL M19 internal marker reporter
Outline: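 24 h chemical exposure of transiently transfected HepG2 (MRTU library). RNA → oligo(dT) RT → PCR → 6-FAM labelling → HpaI cut → CE fluorescence. Positive-direction fit vs DMSO baseline; background internal-marker readout.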

outcome, inactive:
CC(C)CCO
C=CCCCCCCCCC(=O)O
O=C1OC(=O)C2C3C=CC(C3)C12 (stereo not given)
Nc1cccc(N)c1
COc1ccc(/C=C/S(=O)(=O)NC(=O)c2ccc(C)cc2Cl)cc1
CCC(C)(C)C(=O)O[C@H]1C[C@@H](C)C=C2C=C[C@H](C)[C@H](CC[C@@H]3C[C@@H](O)CC(=O)O3)[C@H]21
CCOC(=O)c1ccc(C2CCC(NC[C@H](O)COc3ccc(O)c(NS(C)(=O)=O)c3)CC2)cc1 (stereo not given in full)
COc1ccc(-n2nc(C(F)F)cc2-c2ccc(S(C)=O)cc2)cc1 (stereo not given)
Cn1c(=O)cc(Oc2ccc(F)cc2F)c2cnc(NCC(C)(C)O)nc21
CCCCCCCCO
CC[C@H](C)C(=O)O[C@H]1C[C@@H](C)C=C2C=C[C@H](C)[C@H](CC[C@@H]3C[C@@H](O)CC(=O)O3)[C@H]21
CCCN(C1CCN(C(=O)C2CCNCC2)CC1)[C@@H]1CCc2ccc(OC)cc2C1
CCn1nc(Cc2ccccc2)cc1C1CCN(C[C@H]2C[C@H](N(C)[C@@H](C(=O)O)C(C)C)C[C@@H]2c2cccc(F)c2)CC1
